Experimental findings from PubChem BioAssay (NCI) are described below.

About 83,000 compounds went through this panel and 20% of them were active in at least one assay; those are over-represented in the sample as a whole.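 Results are percent growth after 48 hours of single-concentration exposure. 100 means growth as in untreated cells, lower positive values show inhibition; negative values down to -100 show cell death.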 The source made the active and inactive calls. Rule for the calls: active = growth percent below 10; inactive = the rest.

The first experiment relates to M14 melanoma. Description: NCI-60 one-dose screen, 48 h (100 = growth as untreated, 0 = no growth, -100 = all killed). Particulars: 10 µM unless noted.
As for `C=CC(=O)Nc1cccc(-c2nc(SC)nc(Nc3ccccc3OC)c2C#N)c1`, the growth is 50.4% (inactive).

Turning to `COc1cccc(-c2nc3sccn3c2-c2ccnc(NCCNS(=O)(=O)c3ccc(F)cc3)c2)c1`, the growth is 23.9% (inactive).

As to `COc1cc2nc(N3CCCC3)nc(NCc3ccccc3)c2cc1OC`, the growth is -71.2% (active).

`N#Cc1c(-c2ccc(Cl)cc2)nc(N/N=C/c2cccc(Br)c2)nc1N1CCOCC1`: the growth is 62.4% (inactive).

With `CSc1nc(-c2cccc(NC(=O)CCl)c2)c(C#N)c(=O)n1C`, the growth was 56.8% (inactive).

Consider `C=CC(=O)Nc1cccc(-c2nc(SC)nc(NCCc3ccc(OC)c(OC)c3)c2C#N)c1`, for which the growth was 26.9% (inactive).

As for `O=C(/C=C/c1cccc([N+](=O)[O-])c1)c1ccc(O)c(CN2CCN(c3cc4c(cc3F)c(=O)c(C(=O)O)cn4C3CC3)CC2)c1`, the growth is 9.3% (active).

Take `COc1cc(/C=C/C(=O)c2ccc(O)c(CN3CCN(c4cc5c(cc4F)c(=O)c(C(=O)O)cn5C4CC4)CC3)c2)cc(OC)c1OC`: the growth was 48.8% (inactive).

On to `CC(C)(O)c1cn(CCCCN2C(=O)C(=O)c3ccccc32)nn1`, for which the growth was 97.7% (inactive).

As for `COC(=O)[C@]12CCC(C)(C)C[C@H]1[C@H]1C(=O)C[C@@H]3[C@@]4(C)c5c([nH]c6ccccc6c5=O)C(C)(C)[C@@H]4CC[C@@]3(C)[C@]1(C)CC2`, the growth was 29% (inactive).

Turning to `N=C(N)c1ccc(-c2ccc(-c3ccc4ccccc4c3)s2)s1`, the growth was 39.7% (inactive).

Consider `C=CC(=O)Nc1cccc(-c2nc(SC)nc(NCCN3CCOCC3)c2C#N)c1`, for which the growth is 89.9% (inactive).

In the case of `COc1cc(C=Nc2oc(-c3ccccc3)c(-c3ccccc3)c2C#N)cc(CN2CCCCC2)c1O`, the growth is 109% (inactive).

With `CC1=NN(c2nc(-c3ccc(Cl)cc3)c(C#N)c(N3CCOCC3)n2)C(=O)C1`, the growth is 90% (inactive).

For `COc1cccc(Nc2nc(SC)nc(-c3cccc([N+](=O)[O-])c3)c2C#N)c1`, the growth is 83.4% (inactive).

For `CSc1nc(NCCO)c(C#N)c(-c2cccc([N+](=O)[O-])c2)n1`, the growth was 104% (inactive).

Take `Cn1c(O)c(N=NC(=O)c2cc(-c3ccccc3)on2)c2ccccc21`: the growth was 101% (inactive).

Regarding `CSc1nc(Nc2cccc(NC(=O)/C(C#N)=C/c3c(Cl)cccc3Cl)c2)c(C#N)c(-c2cccc([N+](=O)[O-])c2)n1`, the growth was 22.6% (inactive).

`COc1ccc(-c2nc3ccc(-c4nc5ccc(N6CCN(c7ccccc7)CC6)cc5[nH]4)cc3[nH]2)cc1OC`: the growth is 1.2% (active).

For the compound `O=C(N=Nc1c(O)[nH]c2ccccc12)c1cc(-c2ccccc2)on1`, the growth was 104% (inactive).

On to `O=C1CC(=NCC(=O)n2c(-c3ccccc3)nc3ccccc32)NN1`, for which the growth is 104% (inactive).

For the next experiment, the system named is HCT-15 colon. The experiment is described as above. The settings on record: 10 µM unless noted.
On to `C=C(C)[C@@H]1CC[C@]2(C(=O)OC)CC[C@]3(C)[C@H](CC[C@@H]4[C@@]5(C)C/C(=C/c6cccc(I)c6)C(=O)C(C)(C)[C@@H]5CC[C@]43C)[C@@H]12`, for which the growth was 99.3% (inactive).

For `N#Cc1c(-c2ccc(Cl)cc2)nc(NN=Cc2ccco2)nc1N1CCOCC1`, the growth is 80.3% (inactive).

`C=CC(=O)Nc1cccc(Nc2nc(SC)nc(-c3cccc([N+](=O)[O-])c3)c2C#N)c1`: the growth is 52.2% (inactive).

On to `COc1ccc(/C=C/C(=O)c2ccc(O)c(CN3CCN(c4cc5c(cc4F)c(=O)c(C(=O)O)cn5C4CC4)CC3)c2)cc1`, for which the growth was 19.1% (inactive).

For the compound `COc1cc2nc(N3CCCC3)nc(Nc3ccccc3)c2cc1OC`, the growth is -42.6% (active).

For the compound `COc1cccc(-c2nc3sccn3c2-c2ccnc(NCCNS(=O)(=O)c3ccccc3)c2)c1`, the growth is 11.8% (inactive).

Regarding `COc1cc(/C=C/C(=O)c2c(C)oc3nc[nH]c(=O)c23)cc(OC)c1OC`, the growth was 49.3% (inactive).

As for `C=C(C)[C@@H]1CC[C@]2(C(=O)OC)CC[C@]3(C)[C@H](CC[C@@H]4[C@@]5(C)C/C(=C/c6ccc(OC)cc6)C(=O)C(C)(C)[C@@H]5CC[C@]43C)[C@@H]12`, the growth was 59.6% (inactive).

In the case of `O=S(=O)(Nc1ccc(I)cc1F)c1ccc(-c2cnc(C3CC3)o2)cc1`, the growth is 25.5% (inactive).

In the case of `COc1cc2nc(N3CCCC3)nc(NCCc3ccccc3)c2cc1OC`, the growth was -55.1% (active).

Turning to `COc1ccc(Nc2nc(SC)nc(-c3cccc([N+](=O)[O-])c3)c2C#N)cc1`, the growth was 78.6% (inactive).

For the compound `COc1cc(CNc2oc(-c3ccccc3)c(-c3ccccc3)c2C#N)cc(CN2CCN(C)CC2)c1O`, the growth was -55.9% (active).

As to `COc1ccc(-c2nc3ccc(-c4nc5ccc(N6CCN(c7ccncc7)CC6)cc5[nH]4)cc3[nH]2)cc1OC`, the growth is 88.7% (inactive).

For `O=C1/C(=C/c2cn(-c3ccccc3)nc2-c2ccccc2)SC(=S)N1CCc1ccccc1`, the growth was 106% (inactive).

For `CCCN1CCN(c2ccc3nc(-c4ccc5nc(-c6ccc(OCC)cc6)[nH]c5c4)[nH]c3c2)CC1`, the growth is -56.5% (active).

Regarding `COc1cccc(-c2nc3sccn3c2-c2ccnc(NCCCNS(=O)(=O)c3cccc(F)c3)c2)c1`, the growth is 13.7% (inactive).

Consider `Cn1c(=O)c2c(nc3n(-c4ccc(Cl)cc4Cl)c(Sc4nc(-c5ccccc5)c(C#N)c(=O)[nH]4)cn23)n(C)c1=O`, for which the growth is 63.1% (inactive).

In the case of `O=C(/C=C/c1ccccc1)c1ccc(O)c(CN2CCN(c3cc4c(cc3F)c(=O)c(C(=O)O)cn4C3CC3)CC2)c1`, the growth was 16.9% (inactive).

Consider `C=CC(=O)Nc1cccc(-c2nc(SC)nc(Nc3ccccc3OC)c2C#N)c1`, for which the growth is 16.9% (inactive).

`COc1cccc(-c2nc3sccn3c2-c2ccnc(NCCNS(=O)(=O)c3ccc(F)cc3)c2)c1`: the growth is 17.2% (inactive).

In the case of `COc1cc2nc(N3CCCC3)nc(NCc3ccccc3)c2cc1OC`, the growth is 6.07% (active).

In the case of `N#Cc1c(-c2ccc(Cl)cc2)nc(N/N=C/c2cccc(Br)c2)nc1N1CCOCC1`, the growth is 8.41% (active).

For the compound `CSc1nc(-c2cccc(NC(=O)CCl)c2)c(C#N)c(=O)n1C`, the growth was 11% (inactive).

As to `C=CC(=O)Nc1cccc(-c2nc(SC)nc(NCCc3ccc(OC)c(OC)c3)c2C#N)c1`, the growth was 52.3% (inactive).

In the case of `O=C(/C=C/c1cccc([N+](=O)[O-])c1)c1ccc(O)c(CN2CCN(c3cc4c(cc3F)c(=O)c(C(=O)O)cn4C3CC3)CC2)c1`, the growth is -40.1% (active).

`COc1cc(/C=C/C(=O)c2ccc(O)c(CN3CCN(c4cc5c(cc4F)c(=O)c(C(=O)O)cn5C4CC4)CC3)c2)cc(OC)c1OC`: the growth was 19.3% (inactive).

Take `CC(C)(O)c1cn(CCCCN2C(=O)C(=O)c3ccccc32)nn1`: the growth was 101% (inactive).

Take `COC(=O)[C@]12CCC(C)(C)C[C@H]1[C@H]1C(=O)C[C@@H]3[C@@]4(C)c5c([nH]c6ccccc6c5=O)C(C)(C)[C@@H]4CC[C@@]3(C)[C@]1(C)CC2`: the growth is 46.5% (inactive).

Consider `N=C(N)c1ccc(-c2ccc(-c3ccc4ccccc4c3)s2)s1`, for which the growth is -82.4% (active).

`C=CC(=O)Nc1cccc(-c2nc(SC)nc(NCCN3CCOCC3)c2C#N)c1`: the growth is 90.1% (inactive).

For the compound `COc1cc(C=Nc2oc(-c3ccccc3)c(-c3ccccc3)c2C#N)cc(CN2CCCCC2)c1O`, the growth was 95.4% (inactive).

Turning to `CC1=NN(c2nc(-c3ccc(Cl)cc3)c(C#N)c(N3CCOCC3)n2)C(=O)C1`, the growth was 89.3% (inactive).

Take `COc1cccc(Nc2nc(SC)nc(-c3cccc([N+](=O)[O-])c3)c2C#N)c1`: the growth is 79.2% (inactive).

Take `CSc1nc(NCCO)c(C#N)c(-c2cccc([N+](=O)[O-])c2)n1`: the growth was 98.7% (inactive).

For `Cn1c(O)c(N=NC(=O)c2cc(-c3ccccc3)on2)c2ccccc21`, the growth was 101% (inactive).

On to `CSc1nc(Nc2cccc(NC(=O)/C(C#N)=C/c3c(Cl)cccc3Cl)c2)c(C#N)c(-c2cccc([N+](=O)[O-])c2)n1`, for which the growth is 28.9% (inactive).

On to `COc1ccc(-c2nc3ccc(-c4nc5ccc(N6CCN(c7ccccc7)CC6)cc5[nH]4)cc3[nH]2)cc1OC`, for which the growth was 15.8% (inactive).

For `O=C(N=Nc1c(O)[nH]c2ccccc12)c1cc(-c2ccccc2)on1`, the growth is 102% (inactive).

`O=C1CC(=NCC(=O)n2c(-c3ccccc3)nc3ccccc32)NN1`: the growth was 99.1% (inactive).
